SENP6 block: inhibitors of human SENP6 protease | Q9GZR1 | Recombinant SENP6 catalytic domain, aminoluciferin luminescence | inhibition, % at 10 µM | 1.8% of 330,000 active | AID 2599;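 active = inhibition above about 50% at the single tested dose, limit read from the data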
SENP8 block-1: SENP8 (human) protease inhibition. Q96LD8. inhibition, % at 20 µM. 0.64% of 360,000 active. AID 602440. recombinant SENP8, Nedd8 substrate fluorescence; in the data active = inhibition mostly above about 40%, no sharp cut-off; inactive = mostly below about 27%
SENP7 block: blocks the human protease SENP7. inhibition, % at 5 µM. recombinant SENP7, Z-RLRGG-aminoluciferin luminescence, 40 min. Q9BQF6. AID 434973. 1.5% of 330,000 active;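 active = inhibition above about 50% at the single test dose, limit read from the data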
Target sequence (Q9BQF6 706-1050 limits assumed): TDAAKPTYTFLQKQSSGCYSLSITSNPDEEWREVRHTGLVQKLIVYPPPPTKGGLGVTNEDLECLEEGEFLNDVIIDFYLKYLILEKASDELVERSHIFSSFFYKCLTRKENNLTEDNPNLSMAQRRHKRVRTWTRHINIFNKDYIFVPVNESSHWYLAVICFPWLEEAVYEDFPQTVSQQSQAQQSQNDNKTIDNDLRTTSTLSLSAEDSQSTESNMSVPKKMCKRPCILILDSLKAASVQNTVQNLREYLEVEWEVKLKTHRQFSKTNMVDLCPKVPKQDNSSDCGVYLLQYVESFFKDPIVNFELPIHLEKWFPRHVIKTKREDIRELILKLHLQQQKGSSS
C8 TRAIL sens: sensitizes caspase-8 expressing cells to TRAIL; NB7+C8 cells + TRAIL, ATPlite viability luminescence; AID 624354; inhibition (viability loss, TRAIL sensitization), % at 10 µM; 1% of 360,000 active;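 active = compounds causing at least 50% loss of cell viability in the single-dose screen, relative to plate controls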
PPC-1+TRAIL kill: PPC-1 cancer cell killing with TRAIL present; PPC-1 cells + TRAIL, ATPLite viability luminescence; cell killing (% activity), % at 4 µM or 5 µM; 0.41% of 220,000 active; AID 1443;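 active = cell killing above 50% in the first pass at 4 µM, then a duplicate retest at 5 µM averaging 50% or more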
SENP8 block-2: SENP8 protease inhibition; Q96LD8; purified SENP8, Z-RLRGG-aminoluciferin cleavage, luminescence; 1.2% of 330,000 active; inhibition, % at 10 µM; in the data active = inhibition above about 50%
SENP8 confirm: confirmation of human SENP8 protease inhibitors. shares compounds with SENP7 block. Recombinant SENP8, Z-RLRGG-aminoluciferin luminescence, 60 min. inhibition, % at 12.5 µM. 40% of 6,200 active. AID 488912;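 active = mean inhibition across replicates above about 50%, limit read from the data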
SENP6 confirm: human SENP6 inhibition, confirmed; shares compounds with SENP7 block; inhibition, % at 12.5 µM; recombinant SENP6, Z-RLRGG-aminoluciferin luminescence; 58% of 6,200 active
SENP7 conf: human SENP7 inhibition, confirmed; shares compounds with SENP7 block; recombinant SENP7, Z-RLRGG-aminoluciferin luminescence, 40 min; inhibition, % at 12.5 µM; 69% of 6,200 active
Casp3 SENP sel: selectivity test for SENP inhibitors: human caspase-3 inhibition | purified caspase-3, Z-DEVD-aminoluciferin luminescence, 60 min | shares compounds with SENP7 block | 60% of 6,200 active | AID 488918 | inhibition, % at 12.5 µM;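 active = mean inhibition above about 50%, limit read from the data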
SENP luc ctr: interferes with luciferase luminescence in SENP counter-screen | shares compounds with SENP7 block | Pre-incubated SENP8/Z-RLRGG-aminoluciferin, luciferase luminescence interference | inhibition, % at 12.5 µM | 39% of 6,200 active | AID 488919;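 active = mean inhibition above about 50% when retested at one dose, limit read from the data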
A number is an active result; n = inactive; x = not tested or not shown. Shown are actives, neighbours in structure and some others; about 3% of the full set was active somewhere.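 The calls were made as follows, unless noted: active = mean inhibition above about 50% in the one-dose retest (limit read from the data); inactive = the rest.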

SMILES	SENP6 block	SENP8 block-1	SENP7 block	C8 TRAIL sens	PPC-1+TRAIL kill	SENP8 block-2	SENP8 confirm	SENP6 confirm	SENP7 conf	Casp3 SENP sel	SENP luc ctr
CCOC(=O)c1sc(NC(=O)c2ccccc2)cc1C	93	n	94	50	n	77	57	90	100	84	n
O=C(NC(=S)NCc1ccco1)c1ccccc1[N+](=O)[O-]	n	n	n	n	x	n	x	x	x	x	x
O=C(c1ccccc1)c1cnc(-c2ccccc2)s1	93	n	96	n	n	89	54	n	73	62	n
Cc1ccc2nc(/C=C/c3cccc(F)c3)ccc2c1	50	n	n	n	n	n	n	n	56	n	59
O=c1c2ccccc2nc2sc3ccccc3n12	79	n	87	n	n	74	58	56	70	72	n
CCOc1ccc(OCC)c(NC(=O)CSCCc2ccccn2)c1	82.3	n	n	n	n	n	n	n	n	n	n
CS(=O)(=O)c1ccc(Sc2nc3ccccc3[nH]2)c([N+](=O)[O-])c1	n	n	n	n	n	n	x	x	x	x	x
O=C(O)c1cc(N/N=C/c2ccncc2)ccc1Cl	60	n	n	n	n	n	58	54	85	n	72
O=C(OCc1csc(-c2ccccc2)n1)c1cccs1	95	n	96	n	n	92	97	97	101	91	90
C[C@@H]1COC(=O)[C@H](Cc2ccc(F)cc2)CC/C=C/C[C@@H](CC(=O)N[C@@H](CO)Cc2ccccc2)C(=O)N1	n	n	n	n	x	n	x	x	x	x	x
COc1ccc(C(=O)Nc2nnc(SCC(=O)Nc3ccc(NC(C)=O)cc3)s2)c(OC)c1	n	n	n	n	x	n	x	x	x	x	x
CCc1ccc(NC(=O)Nc2cccs2)cc1	78	n	n	54	n	57	n	56	89	53	n
Cc1ccc(S(=O)(=O)Nc2cccc(-c3ccc(N4CCCCCC4)nn3)c2)c(C)c1	n	n	n	n	x	n	x	x	x	x	x
O=C(COC(=O)/C=C/c1cccc(F)c1)NCc1ccc2c(c1)OCO2	x	n	x	n	x	x	x	x	x	x	x
O=S(=O)(c1ccccc1)n1cc(-c2cccc3nccn23)c2ccccc21	x	n	x	n	x	x	x	x	x	x	x
Cc1cc(NC(=O)c2coc(=O)c(Br)c2)ccc1C(C)C	n	n	n	n	n	n	x	x	x	x	x
CC1CCCC(NC(=O)c2cccc(S(=O)(=O)N3CCCCC3)c2)C1C (configuration not stated)	n	n	n	n	x	n	x	x	x	x	x
C[C@@H](c1ccccc1)N1C[C@@H](COCc2ccccc2)Oc2cc(N3CC[C@H](O)C3)ccc2S1(=O)=O	x	n	x	n	x	x	x	x	x	x	x
COc1ccc(NC(=O)c2cc(-c3ccccc3Cl)on2)cc1OC	n	n	n	n	x	n	x	x	x	x	x
Cc1oc(/N=C/c2ccc(O)cc2O)c(C#N)c1C	57	n	n	n	n	n	81	82	94	56	n
CCCn1nnc2ccccc2c1=O	n	n	n	n	n	n	x	x	x	x	x
Cc1[nH][nH]c(=O)c1N=Nc1ccc(Br)c(Cl)c1	94.0	n	71.4	n	x	86.4	n	n	n	n	n
CCOc1ccc(OCC)c(NC(=O)CCSCCc2ccccn2)c1	n	n	n	n	n	n	x	x	x	x	x
C#Cc1cccc(NC(=O)c2ccc3c(c2)C(=O)N(Cc2cccnc2)C3=O)c1	60	n	75	n	x	n	n	n	88	54	56
Cc1cccc(OCC(=O)Nc2nccs2)c1C	95.0	n	96.1	n	x	89.6	89.2	91.8	100.2	94.1	86.7
Cc1ccc2nc(NC(=O)c3ccccc3F)sc2c1	86	n	91	58	x	81	n	76	50	64	n
c1ccc(Cn2nc(-c3ccccc3)nc2-c2ccccc2)cc1	62	n	n	n	n	n	n	n	74	n	n

Source: PubChem (Sanford-Burnham Center for Chemical Genomics)
